# According to PubChem BioAssay AID1240 (Sanford-Burnham Center for Chemical Genomics, 2008):
# Hit rate of the full screen: of about 50,000 compounds, about 800 (1.6%) showed an effect of 50% or more. What follows is part of a selection rich in strong results, with near analogues and random picks from the rest.
# Target: Bcl-2-like protein 10 (Homo sapiens) (UniProt Q9HD36)
# Test: Phenotype converters, Bcl-B/TR3 peptide binding displacement, primary biochemical FP (AID 1240);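 also: 0% = Bcl-B with tracer peptide and DMSO and 100% = tracer peptide lacking Bcl-B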
# Details: GST-Bcl-B / FITC-TR3 peptide fluorescence polarization; stronger effect = higher value; compound at 3.75 mg/L
# Sequence of Bcl-2-like protein 10 (Homo sapiens) (Q9HD36 whole entry, looked up): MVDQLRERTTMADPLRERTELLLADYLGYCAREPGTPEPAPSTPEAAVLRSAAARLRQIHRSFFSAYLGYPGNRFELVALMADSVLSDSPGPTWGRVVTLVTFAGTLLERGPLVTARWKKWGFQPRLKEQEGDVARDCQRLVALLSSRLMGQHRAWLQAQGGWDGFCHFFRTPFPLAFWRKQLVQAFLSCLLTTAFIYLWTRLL
row,SMILES,displacement [%]
1,C=CCC(C)(CC=C)NC(=O)c1ccccc1[N+](=O)[O-],-6.9
2,O=C(O)CCCN1C(=O)/C(=C\c2ccc(-c3cccc([N+](=O)[O-])c3)o2)SC1=S,59
3,CCCCc1ccc(-c2csc(/C(C#N)=C/c3ccc(OC)c(OC)c3)n2)cc1,4.8
4,CCC1=NN2C(=N)/C(=C/c3ccc4c(c3)OCO4)C(=O)N=C2S1,3
5,O=c1cc(C(F)(F)C(F)(F)F)c2cc3c4c(c2o1)CCCN4CCC3,66.7
6,Cc1cc(C)c2oc(-c3ccc(C)c(NC(=O)c4ccc(Br)o4)c3)nc2c1,-3.8
7,C=CCc1ccccc1OCCn1cc(/C=C2/SC(=S)NC2=O)c2ccccc21,5.8
8,COC(=O)c1c(N)sc(C)c1-c1ccc(C)cc1C,-10.6
9,O=C1NC(=Nc2ccc(O)cc2)S/C1=C/C=C/c1ccccc1,-5.6
10,Cc1ccc(-c2csc(NC(=O)c3sc4ccccc4c3Cl)n2)c(C)c1,2.6
11,CCOC(=O)C1=C(C)N=c2s/c(=C\c3ccc(N(C)C)cc3)c(=O)n2C1c1ccc(OC)c(OC)c1 (stereo not given),-38.5
12,COc1ccc(-n2c(SCC(=O)Nc3ccc(C)cc3)nc(O)c(Cc3ccccc3)c2=O)cc1,22.8
13,Cc1ccc(NCC(=O)N/N=C\c2ccc(OCc3ccccc3)cc2)cc1,6.5
14,COc1c(Cl)cc(Cl)cc1/C=C1\SC(NC(C)=O)=NC1=O,74.7
15,COC(=O)c1cccc(-n2c(C)cc(/C=C3\SC(NC(C)=O)=NC3=O)c2C)c1,1.1
16,CCOc1ccc(C2=C/C(=C/c3ccc(OC)c(OC)c3)C(=O)O2)cc1,34.8
17,N#Cc1c(/N=C\c2ccc(N3CCCCC3)c([N+](=O)[O-])c2)sc2c1CCCC2,-5.3
18,CCn1cc(C(=O)NN)c(=O)c2cc(Br)ccc21,20.2
19,O=C1NC(=O)N(c2ccccc2)C(=O)/C1=C\c1ccc(-c2ccc(F)cc2)o1,137
20,Cc1cc(Nc2ccc3c(c2)OCO3)n2c(nc3ccccc32)c1C#N,135
21,Cc1ccc(-c2nc3cc(Cl)ccc3o2)cc1NC(=O)c1ccc2ccccc2c1,128
22,O=C1NC(=O)N(c2ccccc2Cl)C(=O)/C1=C\C=C\c1ccco1,15.6
23,COc1cccc(C2C(C(=O)Nc3ccccc3)=C(C)N=c3s/c(=C\c4ccc(N(C)C)cc4)c(=O)n32)c1 (stereo not given),73.6
24,Cc1cc(Cl)ccc1NC(=O)C(=O)N/N=C/c1ccccc1F,4.5
25,COc1ccc(-c2c(C#N)c(N)nc3c2CCCCC3)cc1OC,-2.3
26,COc1ccc(C(=O)Nc2cc3nn(-c4ccc(OC)cc4)nc3cc2C)cc1,2.2
27,COc1ccc(CN2CCN(Cc3ccncc3)CC2)c(OC)c1,-16.7
28,Cc1c(Nc2nc3nonc3nc2Nc2cccc(Cl)c2)c(=O)n(-c2ccccc2)n1C,10
29,CCOc1ccc(C(=O)Nc2cc(OC)ccc2OC)cc1Br,-9
30,CCOC(=O)C1=C(C)N=c2s/c(=C\c3ccc(O)c(OC)c3)c(=O)n2C1c1ccc(N(C)C)cc1 (stereo not given),-13.9
